This is an account of results in PubChem BioAssay AID1509 (The Scripps Research Institute Molecular Screening Center, 2009).

Each structure is given as a SMILES string. Screen size: about 220,000 compounds; about 770 (0.35%) were called active. The sample as a whole holds a higher share of actives than the screen did. Values without a mark were called inactive. Rule as the data show it: active = activation above about 11%; inactive = the rest.

This assay deals with Sphingosine 1-phosphate receptor 4 (Homo sapiens) (UniProt O95977). The experiment in a line: S1P4 receptor agonists, primary screen, cell-based (AID 1509).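 Also: 0% = DMSO vehicle and 100% = reference agonist.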 The settings on record: S1P4-expressing cell line, agonist reporter assay; at 4.98 µM; active compounds read high. For orientation: A reporter such as luciferase makes a cellular process visible.
Sequence of Sphingosine 1-phosphate receptor 4 (Homo sapiens) (O95977 whole entry, looked up): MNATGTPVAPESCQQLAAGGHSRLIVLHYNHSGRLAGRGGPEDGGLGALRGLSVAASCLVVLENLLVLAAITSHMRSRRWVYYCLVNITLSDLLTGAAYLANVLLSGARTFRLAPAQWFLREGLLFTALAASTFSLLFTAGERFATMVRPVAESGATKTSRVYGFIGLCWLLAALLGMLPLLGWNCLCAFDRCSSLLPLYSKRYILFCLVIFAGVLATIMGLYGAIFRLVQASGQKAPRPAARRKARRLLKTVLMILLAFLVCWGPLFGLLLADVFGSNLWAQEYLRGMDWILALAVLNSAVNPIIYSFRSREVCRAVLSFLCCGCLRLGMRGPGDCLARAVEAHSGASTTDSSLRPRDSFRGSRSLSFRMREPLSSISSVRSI
Take `CCN(CC)C(=O)Cn1cc(S(=O)(=O)CC(=O)NCc2ccc3c(c2)OCO3)c2ccccc21`: the activation was -1.22%.
Next, `c1ccc2c(c1)OCCOCCOCCO2`: 0.22%; `Cc1ccc(CSc2nnc(-c3cnccn3)n2C)cc1`: -0.85%.
`CC(=O)c1cccc(NC(=O)Nc2ccc(C)cc2)c1`: the activation was -3.97%.
For `O=C(COC(=O)c1ccccc1F)Nc1cc(S(=O)(=O)N2CCOCC2)ccc1N1CCCC1`, the activation was -0.01%.
For the compound `COc1ccc(C2CC(c3cccs3)=NN2c2nc(C)c(C(C)=O)s2)cc1OC` (centres undefined), the activation was 2.99%.
In the case of `Cc1ccc(SCC(=O)Nc2ccc3c(c2)OCCO3)cc1`, the activation was -0.03%.
Next, `Cn1nnnc1SCC(=O)NNC(=O)c1ccc(Br)cc1`: 0.67%; `CC(=O)c1ccc(N2CCN(C(=O)c3ccc4nc[nH]c4c3)CC2)cc1`: 0.76%.
Next, `CCC(C)NC(=O)C1c2ccccc2Oc2ccccc21` (centres undefined): 15.7% (active).
`NC(=O)C1=C[C@H](c2csc3ccccc23)C[C@H](OCc2ccc(CO)cc2)O1`: the activation was 3.3%.
As for `CCCC(c1nnnn1C(C)(C)C)N1CCN(Cc2ccccc2)CC1` (centres undefined), the activation is 0.72%.
Take `COc1ccc(-c2cn3ccc(C)cc3n2)cc1`: the activation was 0.65%.
For the compound `O=C(O)C1C2CC2CN1C(=O)c1ccc(Cl)cc1Cl` (centres undefined), the activation was 0.08%.
On to `Cc1c(C(=O)Nc2cccc(-c3nnc4n3CCCCC4)c2)oc2ccccc12`, for which the activation is 2.38%.
For the compound `CCCCc1ccc(S(N)(=O)=O)cc1`, the activation is -0.75%.
On to `Cc1nc(-c2nnc(SCC(=O)Nc3cc(C(F)(F)F)cc(C(F)(F)F)c3)n2C)cs1`, for which the activation was -0.18%.
As for `CCOC(=O)/C=c1\s/c(=C\c2ccc(C#N)cc2)c(=O)n1CC(=O)Nc1cccc(C)c1C`, the activation is -0.03%.
Next, `COc1ccc(C2CC(c3cccs3)=NN2C(=O)CSc2nncs2)cc1OC` (centres undefined): 0.18%; `N#Cc1c(NC(=O)C2CC(Cl)=CCC2C(=O)O)sc2c1CCCCC2` (centres undefined): 0.41%.
With `Cc1ccc(N/C(N)=N/c2nc(C(F)(F)F)cc(C(F)(F)F)n2)cc1`, the activation is 2.06%.
Next, `Cc1cc(C)c(C#N)c(SCC(=O)NN2CC(=O)N(c3ccccc3F)CC2=O)n1`: 55.1% (active).
Next, `CCc1ccc(Nc2nnc(SCC(=O)c3ccc4c(c3)NC(=O)CO4)s2)cc1`: 1.5%; `O=C(Nc1ccc(Br)cc1)c1cccc(NC(=O)C2C3CC4OC(=O)C2C4C3)c1` (centres undefined): 1.27%.
